Assay outcomes as filed in PubChem BioAssay.
WT yeast gro inh: growth inhibition of WT yeast, mitochondrial fusion screen. 2.1% of 190,000 active. inhibition, % at 10 µM. AID 1362. mitochondrial fusion phenotypic screen, WT strain; in the data active = inhibition above about 58%; tested in S. cerevisiae
Arbovirus inh: arbovirus infection inhibition | arbovirus infection cell-based antiviral screen | inhibition, % at 10 µM | 0.37% of 200,000 active | AID 1251; in the data active = inhibition above about 30%
Lmaj promast: reduces viability of Leishmania major promastigotes. resazurin fluorescence viability. inhibition, % at 10 µM. 9% of 200,000 active. AID 1063; in the data active = inhibition above about 50%;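 note: promastigotes grown with compound for 44 hours at 28 °C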
CHOP inhibitor: inhibitors of CHOP induction in ER stress response. CHO-K1 CHOP-promoter luciferase, tunicamycin-induced, 15-18 h. inhibition, % at 10 µM. 3.8% of 220,000 active. AID 2732;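 active = compounds that reduced the stress-induced luciferase reporter signal by more than about 70% of percent inhibition, limit read from the data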;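 note: 0% = tunicamycin plus vehicle and 100% = wells without tunicamycin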
Starred values were filed as active, the others as inactive; . = no result given. This is a sample that favours compounds with a hit; in the whole collection about 12% have one here.

SMILES	WT yeast gro inh	Arbovirus inh	Lmaj promast	CHOP inhibitor
COc1cccc(C2C=C(c3ccc(Br)s3)Nc3ncnn32)c1OC (stereo not given)	21	1	-4	18
Cc1nn(C(=O)c2ccco2)c(C)c1Sc1ccc(Cl)cc1	22	9	4	73*
CN(C)CCCN(C(=O)c1ccco1)c1nc2c(F)cccc2s1	-5	6	2	22
O=C(Nc1nnc(-c2ccc(Cl)cc2)o1)c1ccc(N2C(=O)CCC2=O)cc1	7	1	66*	45
O=C(CSc1ccc(-c2ccccc2)nn1)NCc1ccco1	12	-5	3	-4
O=C(NCCC1=CCCCC1)C(=O)NCC(c1ccco1)N1CCN(c2ccc(F)cc2)CC1 (stereo not given)	6	-2	80*	88*
CCN1CCCC1CNCC(O)COc1ccc(C(C)(C)C)cc1C (stereo not given)	9	-28	86*	-26
Cn1c(-c2ccc(F)cc2)cnc1NCc1cc2c(cc1[N+](=O)[O-])OCO2	-1	-8	99*	22
Cc1ccc(-n2nnnc2SCC(=O)Nc2ccccc2N2CCCCC2)cc1C	17	7	34	1
CCCCCCc1cc2cc(C(=O)Nc3ccccc3OC)c(=O)oc2cc1O	-11	80*	-7	12
N/C(=N\c1nc2ccccc2o1)NC(=O)c1ccccc1	2	8	-3	85*
CC(=O)Nc1ccc(CN2CCC(CO)(CCOc3ccccc3)CC2)cc1	-15	3	49	-1
S=c1[nH]nc(-c2ccc3ncccc3c2)n1-c1ccc2c(c1)OCCO2	3	1	91*	-18
O=C(CCC1CCCN(Cc2ccc3c(c2)OCCO3)C1)NCc1ccc(F)c(F)c1 (stereo not given)	4	-7	73*	-6
O=C(COc1ccc(Cl)cc1Cl)NCC(=O)N/N=C/c1c[nH]c2ccccc12	-1	-3	70*	15
N#Cc1c(N2C(=O)Nc3ccccc3N2O)sc2c1CCCCCC2	-3	35*	-6	12
CC1CC(C)CN(CCCNC(=O)Cc2c(C(=O)O)n(C)c3ccccc23)C1 (stereo not given)	-2	7	-2	-5
CCOC(=O)N1CCN(Cc2cc(Cl)c3cccnc3c2O)CC1	3	-22	100*	83*
Nc1nc(SCC(=O)Nc2ccc(OCc3ccccc3)cc2)n[nH]1	.	.	.	5
O=C1C(=O)N(CC2CCCO2)C(c2ccco2)/C1=C(/O)c1ccc(F)cc1 (stereo not given)	-6	0	-1	-3
COc1cc(OC)c(NS(=O)(=O)c2ccc(Cl)c(C(=O)OC(C)C(=O)N3CCCC3)c2)cc1Cl (stereo not given)	-3	2	15	65
COc1ccc(C2c3c(-c4ccccc4O)n[nH]c3C(=O)N2Cc2ccco2)cc1OC (stereo not given)	.	.	.	9
N#CCCN(Cc1cccs1)C(=O)Nc1ccccc1	.	.	.	21
CCO/N=C1\C(=O)N(c2ccccc2)c2ccccc21	-6	-1	16	33
O=C(NCCc1ccncc1)Nc1ccc(Cl)c(Cl)c1	2	9	96*	14
SMILES	WT yeast gro inh	Arbovirus inh	Lmaj promast	CHOP inhibitor
COc1ccccc1-c1c(C)oc2c(CN3CCN(CCO)CC3)c(O)ccc2c1=O	19	5	38	14
Cc1cccc(NC(=O)CSc2nnc(CNC(=O)c3ccc(S(=O)(=O)N(C)C)cc3)n2-c2cccc(C)c2)c1	-11	-4	72*	61
CCn1c(=O)oc2cc(NC(=O)CCl)ccc21	-26	0	70*	2
CCN1C(=O)C(CC(=O)Nc2ccc(F)cc2)N(CCCN2CCN(c3ccc(F)cc3)CC2)C1=S (stereo not given)	6	-31	47	95*
CCCCCCCCCn1c2c(c(=N)c3c1CCC3)CCC2	75	-36	100*	.
CCC1=C(OC(=O)N(CC)CC)N2C(=O)OC(=NCCc3c[nH]c4ccccc34)[C@]2(Cc2ccccc2)[C@H]2C1=CC[C@H]1C(=O)N(C)C(=O)[C@H]12	.	.	.	24
O=C(NC(=S)Nc1ccc(S(=O)(=O)Nc2nccs2)cc1)c1cccc(F)c1	-3	-8	-10	-13
CC(C)(C)C(=O)N(CCN(C(=O)C(C)(C)C)c1ccccc1)c1ccccc1	-7	11	-2	78*
CC(=O)Oc1ccc(N2C(=O)C3C4C=CC(CC4)C3C2=O)cc1[N+](=O)[O-] (stereo not given)	-9	3	2	17
Cc1ccc(S(=O)(=O)Nc2ccccc2C(=O)Nc2nc(-c3ccc(F)cc3)cs2)cc1	74*	-34	54*	67
Cc1cc2n(n1)C(c1cn(-c3ccccc3)nc1C)Nc1c(C)cccc1-2 (stereo not given)	14	-5	29	14
O=C(OCCN1C(=O)c2cccc3c(N4CCOCC4)ccc(c23)C1=O)c1cc(Cl)cc(Cl)c1	23	-12	71*	10
CC(C)NC(=O)NC(=O)COc1ccc(Br)cc1Br	-3	1	67*	27
CCC(=O)NC(c1ccccc1Cl)c1c(O)ccc2ccccc12 (stereo not given)	-15	7	22	20
